{
  "source": "ChEMBL document CHEMBL1157539",
  "about": "“Thousands of chemical starting points for antimalarial lead identification” (Nature, 2010)",
  "type_in_all_cases": "functional",
  "key": {"Plasmodium falciparum [1]": {"test_system": "Plasmodium falciparum", "assay": "GSK_TCMDC: Inhibition of Plasmodium falciparum 3D7 in whole red blood cells, using parasite LDH activity as an index of growth. Test compounds present at 2uM"}, "Plasmodium falciparum [2]": {"test_system": "Plasmodium falciparum", "assay": "GSK_TCMDC: Inhibition of Plasmodium falciparum Dd2 in whole red blood cells, using parasite LDH activity as an index of growth. Test compounds present at 2uM"}, "HepG2": {"test_system": "HepG2", "assay": "GSK_TCMDC: Percent inhibition of human HepG2 cell line. Test compounds present at 10uM."}},
  "data": [
    {"smiles": "O=C(NCCN1CCCC1)c1cccc(-c2ccc(-c3nc4ccccc4[nH]3)s2)c1", "values": [
      {"measurement": "Inhibition", "setting": "Plasmodium falciparum [1]", "value": 96, "unit": "%"},
      {"measurement": "Inhibition", "setting": "Plasmodium falciparum [2]", "value": 13, "unit": "%"},
      {"measurement": "Inhibition", "setting": "HepG2", "value": 27, "unit": "%"}
    ]},
    {"smiles": "Cc1ccc2c(Cl)c(C(=O)N3CCCc4ccccc43)sc2c1", "values": [
      {"measurement": "Inhibition", "setting": "Plasmodium falciparum [1]", "value": 99, "unit": "%"},
      {"measurement": "Inhibition", "setting": "Plasmodium falciparum [2]", "value": 15, "unit": "%"},
      {"measurement": "Inhibition", "setting": "HepG2", "value": 4, "unit": "%"}
    ]},
    {"smiles": "CC(=O)Nc1ccc(C(=O)Nc2cccc(-c3ccc(-c4nc5cc(F)ccc5[nH]4)cc3)c2)cn1", "values": [
      {"measurement": "Inhibition", "setting": "Plasmodium falciparum [1]", "value": 99, "unit": "%"},
      {"measurement": "Inhibition", "setting": "Plasmodium falciparum [2]", "value": 99, "unit": "%"},
      {"measurement": "Inhibition", "setting": "HepG2", "value": 10, "unit": "%"}
    ]},
    {"smiles": "O=C(/C=C/c1ccc(Cl)c(Cl)c1)NC1CCC(CN2CCC(c3nc4ccccc4s3)CC2)CC1", "note": "(centres undefined)", "values": [
      {"measurement": "Inhibition", "setting": "Plasmodium falciparum [1]", "value": 87, "unit": "%"},
      {"measurement": "Inhibition", "setting": "Plasmodium falciparum [2]", "value": 32, "unit": "%"},
      {"measurement": "Inhibition", "setting": "HepG2", "value": 50, "unit": "%"}
    ]},
    {"smiles": "N#Cc1cc([N+](=O)[O-])ccc1-n1nc(-c2cccc(Cl)c2)n(CC2CCCO2)c1=S", "note": "(centres undefined)", "values": [
      {"measurement": "Inhibition", "setting": "Plasmodium falciparum [1]", "value": 91, "unit": "%"},
      {"measurement": "Inhibition", "setting": "Plasmodium falciparum [2]", "value": 89, "unit": "%"},
      {"measurement": "Inhibition", "setting": "HepG2", "value": 0, "unit": "%"}
    ]},
    {"smiles": "CC(C)c1ncc(-c2ccncc2)c(C2CCC(CNC(=O)c3ccncc3)CC2)n1", "note": "(centres undefined)", "values": [
      {"measurement": "Inhibition", "setting": "Plasmodium falciparum [1]", "value": 85, "unit": "%"},
      {"measurement": "Inhibition", "setting": "Plasmodium falciparum [2]", "value": 49, "unit": "%"},
      {"measurement": "Inhibition", "setting": "HepG2", "value": 0, "unit": "%"}
    ]},
    {"smiles": "CC(C)CNc1c2c(nc3cnn(-c4c5c(nc6cn[nH]c46)CCCC5)c13)CCCC2", "values": [
      {"measurement": "Inhibition", "setting": "Plasmodium falciparum [1]", "value": 100, "unit": "%"},
      {"measurement": "Inhibition", "setting": "Plasmodium falciparum [2]", "value": 0, "unit": "%"},
      {"measurement": "Inhibition", "setting": "HepG2", "value": 7, "unit": "%"}
    ]},
    {"smiles": "Cc1cnc(NCCc2ccc(F)cc2)nc1N[C@@H](CC(C)C)C(=O)Nc1ccccc1.O=C(O)C(F)(F)F", "values": [
      {"measurement": "Inhibition", "setting": "Plasmodium falciparum [1]", "value": 87, "unit": "%"},
      {"measurement": "Inhibition", "setting": "Plasmodium falciparum [2]", "value": 29, "unit": "%"},
      {"measurement": "Inhibition", "setting": "HepG2", "value": 19, "unit": "%"}
    ]},
    {"smiles": "O=C(NCCN1CCCC1)c1cc(-c2ccc(Cl)c(O)c2)c(-c2ccncc2)o1", "values": [
      {"measurement": "Inhibition", "setting": "Plasmodium falciparum [1]", "value": 92, "unit": "%"},
      {"measurement": "Inhibition", "setting": "Plasmodium falciparum [2]", "value": 0, "unit": "%"},
      {"measurement": "Inhibition", "setting": "HepG2", "value": 0, "unit": "%"}
    ]},
    {"smiles": "Cc1[nH]c(C)c(-c2ccc(-c3cc(C(F)(F)F)cc(C(F)(F)F)c3)nc2)c(=O)c1Br", "values": [
      {"measurement": "Inhibition", "setting": "Plasmodium falciparum [1]", "value": 98, "unit": "%"},
      {"measurement": "Inhibition", "setting": "Plasmodium falciparum [2]", "value": 96, "unit": "%"},
      {"measurement": "Inhibition", "setting": "HepG2", "value": 18, "unit": "%"}
    ]},
    {"smiles": "CC(=O)COc1c(C2CCN(CCCCNC(=O)c3ccc(-c4ccc(C(F)(F)F)cc4)cc3)CC2)ccc2c1CCCC2", "values": [
      {"measurement": "Inhibition", "setting": "Plasmodium falciparum [1]", "value": 99, "unit": "%"},
      {"measurement": "Inhibition", "setting": "Plasmodium falciparum [2]", "value": 53, "unit": "%"},
      {"measurement": "Inhibition", "setting": "HepG2", "value": 100, "unit": "%"}
    ]},
    {"smiles": "ON=C(c1nc2ccccc2[nH]1)c1nc2ccccc2[nH]1", "values": [
      {"measurement": "Inhibition", "setting": "Plasmodium falciparum [1]", "value": 93, "unit": "%"},
      {"measurement": "Inhibition", "setting": "Plasmodium falciparum [2]", "value": 68, "unit": "%"},
      {"measurement": "Inhibition", "setting": "HepG2", "value": 36, "unit": "%"}
    ]},
    {"smiles": "COc1cc(F)c2ncc(Cl)c(CCN3CCC(NCc4ccc5c(n4)NC(=O)CS5)CC3)c2c1.Cl", "values": [
      {"measurement": "Inhibition", "setting": "Plasmodium falciparum [1]", "value": 99, "unit": "%"},
      {"measurement": "Inhibition", "setting": "Plasmodium falciparum [2]", "value": 41, "unit": "%"},
      {"measurement": "Inhibition", "setting": "HepG2", "value": 18, "unit": "%"}
    ]},
    {"smiles": "CCNc1cc(C(=O)N[C@@H](Cc2ccccc2)[C@H](O)CNC2CCC(F)(F)CC2)c(F)c(N2CCCCS2(=O)=O)c1.O=CO", "values": [
      {"measurement": "Inhibition", "setting": "Plasmodium falciparum [1]", "value": 100, "unit": "%"},
      {"measurement": "Inhibition", "setting": "Plasmodium falciparum [2]", "value": 97, "unit": "%"},
      {"measurement": "Inhibition", "setting": "HepG2", "value": 0, "unit": "%"}
    ]},
    {"smiles": "O=C(NCCc1ccc(Cl)c(Cl)c1)C1CCCN(C(=O)c2ccc(O)c(-c3ccc(Cl)c(Cl)c3)c2)C1", "note": "(centres undefined)", "values": [
      {"measurement": "Inhibition", "setting": "Plasmodium falciparum [1]", "value": 96, "unit": "%"},
      {"measurement": "Inhibition", "setting": "Plasmodium falciparum [2]", "value": 65, "unit": "%"},
      {"measurement": "Inhibition", "setting": "HepG2", "value": 0, "unit": "%"}
    ]},
    {"smiles": "Cc1cccc2nc(-c3cccc(-c4ccc(CN5CCC(C(N)=O)CC5)cc4)c3)[nH]c12.O=C(O)C(F)(F)F", "values": [
      {"measurement": "Inhibition", "setting": "Plasmodium falciparum [1]", "value": 89, "unit": "%"},
      {"measurement": "Inhibition", "setting": "Plasmodium falciparum [2]", "value": 9, "unit": "%"},
      {"measurement": "Inhibition", "setting": "HepG2", "value": 0, "unit": "%"}
    ]},
    {"smiles": "COc1ccc(CCNCCCCCNCCCc2ccc(Cl)cc2)cc1OC.Cl", "values": [
      {"measurement": "Inhibition", "setting": "Plasmodium falciparum [1]", "value": 100, "unit": "%"},
      {"measurement": "Inhibition", "setting": "Plasmodium falciparum [2]", "value": 2, "unit": "%"},
      {"measurement": "Inhibition", "setting": "HepG2", "value": 24, "unit": "%"}
    ]},
    {"smiles": "CC(C)CCN1CCCN(Cc2cccc(NC(=O)c3cc4ccccc4s3)c2)CC1.O=C(O)C(F)(F)F", "values": [
      {"measurement": "Inhibition", "setting": "Plasmodium falciparum [1]", "value": 96, "unit": "%"},
      {"measurement": "Inhibition", "setting": "Plasmodium falciparum [2]", "value": 8, "unit": "%"},
      {"measurement": "Inhibition", "setting": "HepG2", "value": 34, "unit": "%"}
    ]},
    {"smiles": "COc1nc2c(CCN3CC[C@H](NCc4ccc5c(c4)NC(=O)CO5)[C@H](O)C3)c(Cl)cnc2cc1F.Cl", "values": [
      {"measurement": "Inhibition", "setting": "Plasmodium falciparum [1]", "value": 90, "unit": "%"},
      {"measurement": "Inhibition", "setting": "Plasmodium falciparum [2]", "value": 22, "unit": "%"},
      {"measurement": "Inhibition", "setting": "HepG2", "value": 21, "unit": "%"}
    ]},
    {"smiles": "CCN1CCCC(CNC(=O)/C(=C/C=C/c2cc3cc(Cl)c(Cl)cc3[nH]2)OC)C1", "note": "(centres undefined)", "values": [
      {"measurement": "Inhibition", "setting": "Plasmodium falciparum [1]", "value": 93, "unit": "%"},
      {"measurement": "Inhibition", "setting": "Plasmodium falciparum [2]", "value": 89, "unit": "%"},
      {"measurement": "Inhibition", "setting": "HepG2", "value": 33, "unit": "%"}
    ]},
    {"smiles": "Clc1ccc2nnc(-c3c(Cl)cccc3Cl)n2n1", "values": [
      {"measurement": "Inhibition", "setting": "Plasmodium falciparum [1]", "value": 96, "unit": "%"},
      {"measurement": "Inhibition", "setting": "Plasmodium falciparum [2]", "value": 60, "unit": "%"},
      {"measurement": "Inhibition", "setting": "HepG2", "value": 29, "unit": "%"}
    ]},
    {"smiles": "O=C(CCN1C(=O)c2ccccc2C1=O)N1CCN(CC=Cc2ccccc2)CC1", "values": [
      {"measurement": "Inhibition", "setting": "Plasmodium falciparum [1]", "value": 87, "unit": "%"},
      {"measurement": "Inhibition", "setting": "Plasmodium falciparum [2]", "value": 3, "unit": "%"},
      {"measurement": "Inhibition", "setting": "HepG2", "value": 10, "unit": "%"}
    ]},
    {"smiles": "COc1ccc(Nc2nccc(-c3ccc(NC(=O)c4cc5cc(F)ccc5[nH]4)cc3)n2)cc1", "values": [
      {"measurement": "Inhibition", "setting": "Plasmodium falciparum [1]", "value": 91, "unit": "%"},
      {"measurement": "Inhibition", "setting": "Plasmodium falciparum [2]", "value": 26, "unit": "%"},
      {"measurement": "Inhibition", "setting": "HepG2", "value": 21, "unit": "%"}
    ]}
  ]
}
